According to PubChem BioAssay AID1347075 (National Center for Advancing Translational Sciences (NCATS), 2019):
“And” between values parts separate entries of the source, which are not always exact repeats. Equal entries are not always repeated. In all, about 400,000 compounds went through this assay and about 5,500 (1.4%) were called active. Inconclusive results (about 9%) are left out. Calls follow the shape of the dose curve; as a rule, active = well fitted cell-killing curve with a large enough effect; inconclusive = small, poorly fitted or top-dose-only effect, or effect the other way; inactive = flat fitted curve, though single readings scatter. The entries come from a sample that favours actives as a whole.

Assay: qHTS assay for MDR1-selective chemotherapeutics: Primary screen using the parental adenocarcinoma cell KB-3-1; also: nearly all actives have a fitted effect of over 60% in size
Details: KB-3-1 viability, CellTiter-Glo ATP luminescence, 72 h; series mostly up to 46.1 µM; activity change, negative = cytotoxic: at the top concentration
Outline: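 Luminescent ATP read-out (CellTiter-Glo) measures survival of drug-naive KB-3-1 cells after 72 h compound exposure at 37 °C. Titration series was screened from lowest to highest concentration, with DMSO vehicle plates as background controls.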
% is scaled to controls: 0 for no effect and ±100 for the full control effect; potency is read from the fitted curve at half-maximal effect.

| SMILES | activity change, negative = cytotoxic | Potency |
| --- | --- | --- |
| Cc1cc(-c2ccc(S(=O)(=O)N3CCc4ccccc4C3)s2)on1 | 5.38% (inactive) |  |
| Cc1cccc2sc(N(CCCN(C)C)C(=O)CCS(=O)(=O)c3ccccc3)nc12 |  | 20.6 µM (active) |
| COc1cc(C2c3cc4c(cc3C(O)C3COC(=O)C23)OCO4)cc(OC)c1OC (stereo not drawn) |  | 146 nM (active) and 164 nM (active) |
| O=C(NC1=CC(=O)c2ccccc2C1=O)c1ccccc1 |  | 16.4 µM (active) |
| Cc1ccc(C)c(N2CCN(C(=O)Cc3c(C(=O)O)c(C)cn3C)CC2)c1 | 6% (inactive) |  |
| Cc1cccc(C)c1NC(=O)CNC(=O)c1c(C)nn(-c2ccccc2)c1C | -8.93% (inactive) |  |
| COc1cc(C=C(OC(C)=O)c2ccc3c(c2)OCO3)cc(OC)c1OC | 3.24% (inactive) |  |
| COc1ccc(-c2nn3c(=O)cc(CN4CCN(C(=O)c5ccc(OC)c(OC)c5)CC4)nc3s2)cc1 | -2.16% (inactive) |  |
| Cc1ccc(C)c(N2CCN(C(=O)CN3C(=O)COc4ccc(S(=O)(=O)N5CCCCCC5)cc43)CC2)c1 | -28% (inactive) |  |
| Cc1ccc(-c2noc(CSc3nnc(-c4ccc(Cl)cc4)n3C)n2)cc1 | -14.8% (inactive) |  |
| CCN(C(=O)COc1ccc(C(=O)c2ccccc2)cc1)c1ccccc1 | 19.5% (inactive) |  |
| CC(NC(=O)CSc1nc2c(cc1C#N)CN(C)CC2)c1ccccc1 (stereo not drawn) | -1.09% (inactive) |  |
| CCN(C(=O)c1ccc(Br)cc1)c1ccccc1 | -3.05% (inactive) |  |
| CC(=O)c1ccc(NS(=O)(=O)c2ccc(-c3cc(C)no3)s2)cc1 | 5.1% (inactive) |  |
| CC(=O)c1sc(N2C(=O)c3oc4ccccc4c(=O)c3C2c2ccc(C)cc2)nc1C (stereo not drawn) | -14.2% (inactive) |  |
| CCOC(=O)Cc1ccc(NC(=O)Nc2c[nH]c(=O)[nH]c2=O)cc1 | 8.46% (inactive) |  |
| Cc1ccc(CNS(=O)(=O)c2ccc(C(=O)N(C)C)s2)cc1 | -1.95% (inactive) |  |
| CCOc1ccc(C(NC(=O)c2cc(OC)c(OC)c(OC)c2)c2cc(Cl)c3cccnc3c2O)cc1 (stereo not drawn) | 1.48% (inactive) |  |
| CCN(CC)CCNc1ccc(Cl)cc1[N+](=O)[O-] | 0% (inactive) |  |
| COc1cc(C(=O)NCc2ccncc2)cc(Br)c1OCc1ccccc1 | -18.9% (inactive) |  |
| Cc1ccc2cccc(NC(=O)c3cccc4ccccc34)c2n1 | 4.73% (inactive) |  |

| SMILES | activity change, negative = cytotoxic | Potency |
| --- | --- | --- |
| Cc1onc(-c2ccccc2Cl)c1C(=O)OCc1nnc(-c2ccccc2)o1 | -0.848% (inactive) |  |
| O=c1oc2ccccc2cc1-c1cn(-c2ccccc2)c(=S)[nH]1 |  | 3.66 µM (active) |
| O=C1OC(C(=O)Nc2cccc(Br)c2)Cc2ccccc21 (stereo not drawn) | -3.58% (inactive) |  |
| CCc1ccc(NC(=O)c2cc3c(=O)n(Cc4cccnc4)ccc3nc2C)cc1 | 4.71% (inactive) |  |
| O=C(Cn1c(=O)n(Cc2ccco2)c(=O)c2ccccc21)NCC1CCCO1 (stereo not drawn) | 7.23% (inactive) |  |
| COc1ccccc1CN1CCC(CNC(=O)c2cnn(-c3cccc(Cl)c3)c2C2CCN(C(=O)OC(C)(C)C)CC2)CC1 | -20.3% (inactive) |  |
| CN(C)c1cccc2ccccc12 | 21.8% (inactive) |  |
| Cc1cccc(Cn2c(SCc3ccc(C(=O)N4CCC(C)CC4)cc3)nc3ccncc32)c1 |  | 23.1 µM (active) |
| O=C(CCl)Nc1cccc(CP(=O)(c2ccccc2)c2ccccc2)c1 |  | 13 µM (active) |
| COc1ccccc1NC(=O)CN1C(=O)c2ccccc2Sc2ccc(C(=O)N3CCCC3)cc21 | 9.84% (inactive) |  |
| COc1ccc(NC(=O)N2CCCn3nc(C)cc32)cc1OC | -2.38% (inactive) |  |
| Cc1ccc(OCC(=O)Nc2ccc3oc(=O)ccc3c2)cc1C | 5.71% (inactive) |  |
| Cc1ccc(CSc2oc(-c3cccs3)nc2S(=O)(=O)c2ccc(C)cc2)cc1 | -8.61% (inactive) |  |
| CC(NC(=O)c1ccccc1SCC(=O)N1CCCC1)c1ccccc1 (stereo not drawn) | -7.79% (inactive) |  |
| CNc1cncc(-c2cccc(C(=O)N3CCOCC3)c2)n1 | 0% (inactive) |  |
| CC(C)OC(=O)CN1C(=O)C(=O)c2ccccc21 |  | 18.4 µM (active) |
| COc1ccccc1CNC(=O)CCCCn1c(=O)c2ccccc2n(CC(=O)Nc2cc(Cl)ccc2C)c1=O | 7.54% (inactive) |  |
| CCOCCOC(=O)C1=C(C)NC(=O)NC1c1ccc2c(c1)OCO2 (stereo not drawn) | -14.7% (inactive) |  |
| O=C(CCn1c(=O)c2ccccc2n(Cc2ccc(Cl)cc2)c1=O)NCc1ccc2c(c1)OCO2 | 0.984% (inactive) |  |
| CN(C)c1ccc(/C=C/c2sc3ccccc3[n+]2CCCCBr)cc1 |  | 1.3 µM (active) |
| CCCCNC(=O)c1cc(-c2ccc(Cl)c(Cl)c2)on1 | 13.5% (inactive) |  |

| SMILES | activity change, negative = cytotoxic | Potency |
| --- | --- | --- |
| CCOc1ccc(N(CC)S(=O)(=O)N2CCCC(C(=O)NCc3ccc(SC)cc3)C2)cc1 (stereo not drawn) | -13.9% (inactive) |  |
| COc1ccccc1NC(=O)C1=C(C)Nc2ncnn2C1c1sccc1C (stereo not drawn) | -2.47% (inactive) |  |
| Cc1ccc2c(c1)C1CN(C)CCC1N2C(=O)c1ccccc1NS(=O)(=O)c1ccc(F)cc1C (stereo not drawn) | -7.9% (inactive) |  |
| COc1ccccc1N1CCN(C(=O)c2cc(=O)c3cc(C)ccc3o2)CC1 |  | 13 µM (active) |
| CC1=C(C)CC(C(=O)NNC(=O)c2ccccc2O)C(C(=O)O)C1 (stereo not drawn) | 0% (inactive) |  |
| COc1cc(OC)c(C2C=C(C(=O)O)Nc3ncnn32)cc1OC (stereo not drawn) | -2.08% (inactive) |  |
| COc1ccc(-c2onc(C)c2C)cc1S(=O)(=O)NCC1CCN(Cc2cccc(F)c2)CC1 | -14.5% (inactive) |  |
| CCC(O)CNc1nc(-n2nc(C)cc2C)nc2sc3c(c12)CC(C)(C)OC3 (stereo not drawn) | 14.5% (inactive) |  |
| CC(C)c1ccc(-c2noc(C3CCCN(S(C)(=O)=O)C3)n2)cc1 (stereo not drawn) |  | 20.6 µM (active) |
| O=C(CN1C(=O)S/C(=C\c2ccccc2Cl)C1=O)NC1C=CS(=O)(=O)C1 (stereo not drawn) | 0% (inactive) |  |
| COc1cc(CNCCN(C)C)ccc1OCc1c(F)cccc1Cl | -4.74% (inactive) |  |
| Cc1cccc(NC(=O)Cn2cc(S(=O)(=O)Cc3ccccc3Cl)c3ccccc32)c1 | -25.9% (inactive) |  |
| Cc1[nH]n(-c2cccc(Cl)c2)c(=O)c1/C=N/n1c(C)nc2ccccc2c1=O |  | 10.3 µM (active) |
| CCOc1ccc(/C=C(\C#N)c2nc3ccccc3c(=O)[nH]2)cc1OC | 8.7% (inactive) |  |
| CCc1ccc(-c2nn3c(C)nnc3s2)cc1NC(=O)c1ccc(-c2cccc(Cl)c2)o1 | -4.36% (inactive) |  |
| CCOC(=O)c1ccc(N2C(=O)c3[nH]nc(-c4ccccc4)c3C2c2ccc(C(C)C)cc2)cc1 (stereo not drawn) |  | 18.4 µM (active) |
| Cn1cc([N+](=O)[O-])c(C(=O)Nc2ccc3c(c2)OCCO3)n1 | -20.5% (inactive) |  |
| O=C(NN=Cc1ccccc1O)NN=Cc1ccccc1O |  | 14.6 µM (active) |
| Cc1nc(N=C(N)N)nc2c(C)cccc12 |  | 10.3 µM (active) |
| COc1ccccc1N1CCN(CCCNC(=O)c2cnn(-c3ccccc3Cl)c2C2CCN(C(=O)OC(C)(C)C)CC2)CC1 | -8.96% (inactive) |  |
| Cc1ccc(-c2nc(=N)sn2Cc2ccccc2)cc1 | -13.7% (inactive) |  |
